Screening results deposited in PubChem by Broad Institute.
aSyn 5UTR act: Activators via SNCA 5'UTR binding, MLPCN. AID 1814. activity score, % (tested at 7.5 µM), hits read low. alpha-synuclein 5'UTR reporter, activators screen. 300,000 tested, 7.1% active; in the data active = activity score below about -60%
* hit, by the source's call. The list is a sample of the results.

SMILES	aSyn 5UTR act
Clc1ccc(OCc2cn3cccnc3n2)c2ncccc12	-64.2*
C=CCSc1nnc(-c2sc(-c3ccccc3)nc2C)n1C	-63.8*
O=C(/C=C/c1ccccc1)OCc1cncs1	-102.8*
CCOC(=O)C1(Cc2cccc(OC)c2)CCCN(C(=O)c2cc(CC(C)C)[nH]n2)C1 (centres undefined)	-118.0*
COc1cc(/C=N/NC(N)=S)ccc1OCc1ccc(C)cc1	-178.8*
Cc1ccc(NC(=O)c2ccc([N+](=O)[O-])o2)c(C)c1	-73.9*
CC[C@H](CO)Nc1nc(Nc2cccc(Cl)c2)c2ncn(C(C)C)c2n1	57.0
CC1Cc2ccccc2N1C(=O)/C=C/c1cccc(F)c1 (centres undefined)	-170.1*
COc1ccc2oc(C)c(C(=O)c3ccc(C)cc3)c2c1	-86.1*
Cc1noc(C)c1-c1nnc(-c2ccc(OC(F)(F)F)cc2)o1	-68.9*
NC(=O)c1ccccc1NC(=O)/C=C/c1cccc(Cl)c1	-132.5*
COc1ccc(NC(=O)/C=C/C(=O)O)cc1Cl	-104.7*
COc1ccc(NC(=O)c2onc(C)c2Cl)cc1	-123.6*
CC(C)(C)c1ccc(C(=O)Nc2ccc(C=C(C#N)C#N)cc2)cc1	-175.4*
CC(/C=N/NC(=O)C(O)c1ccccc1)=C\c1ccccc1 (centres undefined)	-81.1*
Cc1ccc(-n2c(C(C)C)nc3oc4ccccc4c(=O)c3c2=O)cc1	-111.4*
CSc1nc2sc(-c3ccccc3)cc2c(=O)n1N	-74.2*
CCCOc1ccc(/C(O)=C2/C(=O)C(=O)N(CCCn3ccnc3)C2c2ccc(C)o2)cc1 (centres undefined)	-75.8*
COc1ccc(-c2cn3cc(Cl)ccc3n2)cc1OC	-239.0*
CCCC(=O)NC(c1ccc2c(c1)OCO2)c1cc(Cl)c2cccnc2c1O (centres undefined)	80.4
O=C(Nc1cccnc1Cl)c1cc(-c2ccco2)on1	-80.3*
Cc1cc(NC(=O)c2cccs2)ncc1NC(=O)C(C)C	-144.6*
O=C(N=C1c2ccccc2CN1c1ccccc1)c1cccc([N+](=O)[O-])c1	-123.4*
COc1cccc(C(=O)Nc2ccc3c(c2)OCO3)c1OC	-128.1*
CCC(=O)c1ccc(N2CCC(C)CC2)c(F)c1	-99.2*
SMILES	aSyn 5UTR act
CC(=O)Nc1ccc(OS(=O)(=O)c2ccc([N+](=O)[O-])cc2)cc1	-115.0*
CCOC(=O)c1csc(NC(=O)C2CCCCC2)n1	-103.0*
O=C1c2ccccc2C(=O)c2c1oc(C(F)(F)F)c2C(=O)c1ccccc1	100.9
CC(C)OC(=O)c1cccc(NC(=O)c2ccccc2)c1	-132.2*
CCSc1nnc(NC(=O)c2cc(C)oc2C)s1	-161.4*
COc1ccccc1NC(=O)Nc1ccc(-n2ccc(C(F)(F)F)n2)cc1	-211.5*
N/C(=N\OC(=O)/C=C/c1ccccc1)c1ccncc1	-133.0*
NS(=O)(=O)c1cccc(NC(=S)NC(=O)C23CC4CC(CC(C4)C2)C3)c1	-62.3*
Cc1cccc(OCC(=O)Nc2cccc3nsnc23)c1	-82.0*
COC(=O)c1sccc1NC(=O)COc1ccc(F)cc1Cl	-98.6*
CCOC(=O)c1cnc2c(ccc3ccccc32)c1N	-125.5*
O=C(/C=C/c1ccccc1)Nc1scc(-c2ccccc2)c1C(=O)O	-84.2*
CN(C)C(=O)N1CCCC(C(=O)NCCc2ccccc2)C1 (centres undefined)	-91.3*
CC(C)(C)C(=O)OCc1nc(-c2ccc3c(c2)OCCO3)cs1	-140.9*
Cc1cccnc1NC(=S)NCCc1ccccc1	-155.2*
CCn1c(C)cc(C=C2C(=O)c3ccccc3C2=O)c1C	-92.3*
COc1ccccc1-c1cc(C(=O)NC2CCN(C)CC2)c2ccc(Cl)c(C)c2n1	101.3
Nc1nccc(-c2ccc(-n3cnc4ccccc43)cc2)n1	-62.9*
Cc1cc(NCc2ccccn2)nc2ccccc12	-86.8*
COc1ccc(C2CC(c3cccs3)=NN2S(C)(=O)=O)cc1 (centres undefined)	-84.7*
O=C(Nc1cc(Br)ccc1O)c1cc(-c2ccco2)on1	-133.5*
COCCNc1nc(N)c([N+](=O)[O-])c(NC2CCCCC2)n1	67.7
CC1CCC(NC(=O)c2ccc(NS(=O)(=O)c3ccc4[nH]c(=O)[nH]c4c3)cc2)CC1 (centres undefined)	-124.4*
O=C(Nc1ccc(SC(F)F)cc1)c1ccc(F)cc1	-162.8*
O=C(Nc1nc(-c2ccc(Cl)s2)cs1)c1ccco1	-203.0*
SMILES	aSyn 5UTR act
O=C(CSc1nnnn1-c1ccc(Cl)cc1)NC(=O)Nc1ccc2c(c1)OCCO2	-183.8*
Cc1ccc(-c2cc(C(=O)NCc3ccccn3)c3ccccc3n2)cc1C	-123.9*
COCCNc1nnc(SC(C)C(=O)Nc2ccc(-c3nc4ccc(C)cc4s3)cc2)s1 (centres undefined)	-78.9*
CC(=O)Nc1cccc(-c2csc(Nc3ncccn3)n2)c1	-169.8*
CN1CCC(=O)N([C@H](CSc2ccc(Br)cc2)c2ccccc2)CC1	-103.6*
CCCNC(=O)c1ccc2c(=O)c(O)c(-c3cccc(Br)c3)[nH]c2c1	83.7
CCOC(=O)N1CCN(S(=O)(=O)c2ccc(C(=O)NNc3nc4c(C)cc(C)cc4s3)cc2)CC1	71.4
O=C(Nc1ccccn1)c1ccc(C(=O)Nc2ccccn2)cc1	-104.3*
COc1ccccc1NC(=O)Nc1nnc(C(C)C)s1	-80.5*
COc1ccc(Nc2nc(-c3cccnc3)cs2)c(OC)c1	-175.2*
CCOc1ccc(-c2nc(CSCC(=O)N3CCN(c4cccc(OC)c4)CC3)c(C)o2)cc1	68.5
COc1cccc(NC(=O)Nc2ccc3nsnc3c2)c1	-182.5*
Nc1ncccc1OCc1ccc(Cl)c(Cl)c1	-148.6*
Cc1oc(/N=C/c2ccc3c(c2)OCO3)c(C#N)c1C	-73.8*
CN(C)/C=C(\C#N)C(=O)Nc1ccc(F)cc1	-95.8*
O=C(Nc1ccc([N+](=O)[O-])cc1)Nc1ccc2c(c1)OCCO2	-92.0*
CC1CCCC(C)N1C(=O)c1cc(-c2cccs2)on1 (centres undefined)	-137.0*
C/C(=C\c1ccc(N)cc1)c1nc2ccccc2[nH]1	-172.0*
CCCNC(=O)C1CC(=O)N(c2ccc(OCc3ccc(Cl)cc3)cc2)C1 (centres undefined)	-108.4*
O=C(c1cc2ccccc2oc1=O)N(Cc1ccco1)C1CCS(=O)(=O)C1 (centres undefined)	-97.0*
Brc1ccccc1C1=Nn2c(nnc2-c2ccccc2)SC1	57.5
O=[N+]([O-])c1cccc(-c2nnc(-c3ccc4c(c3)OCO4)o2)c1	-77.8*
C=CCn1c(SCc2cc(C(C)=O)ccc2OCC)nc2ccccc2c1=O	104.0
Cc1cccc(N2CCN(C(=O)NC3CCCCC3)CC2)c1C	-94.8*
O=C(/C=C/c1ccccc1)Nc1cccnc1	-143.4*
SMILES	aSyn 5UTR act
COc1ccc(Cn2c(C3CC3)nc3ccc(NC(C)=O)cc3c2=O)cc1	-120.6*
CCOC(=O)c1ccc(N2Cc3ccccc3C2=NC(=O)c2cccc([N+](=O)[O-])c2)cc1	-211.6*
Cc1cccc(NC2=C(NC(=O)c3ccccc3)C(=O)c3ccccc3C2=O)c1	-101.6*
CC(=O)Nc1cccc(C(=O)N/N=C/c2ccc(F)cc2)c1	-115.1*
N#C/C(=C\c1ccc(N2CCOCC2)cc1)c1ccccc1	-132.0*
NS(=O)(=O)c1ccc(N/C=C/C(=O)c2ccc(Br)cc2)cc1	-108.1*
CN(C)S(=O)(=O)c1ccc2nc(NC(=O)c3cccs3)sc2c1	-107.6*
Oc1[nH]c2ccccc2c1/C=N/c1nccs1	-144.6*
Oc1ccc(/C=N/Nc2ccc(C(F)(F)F)cn2)cc1	-280.1*
O=C(Nc1ccc2c(c1)OCCO2)c1ccccn1	88.0
Cc1nc(CSc2ccc(Br)cc2)cs1	-71.3*
CCn1c(O)c(/C=C2\C=Nc3ccccc32)sc1=O	-244.7*
O=C(Nc1ccc(Cl)cc1)N1CCC(c2ccccc2)C1 (centres undefined)	-82.4*
CS(=O)(=O)c1sc(C#N)c2c1C(=O)CC(c1ccccc1)C2 (centres undefined)	81.1
Cc1ccc(NC(=S)c2nc3ccccc3[nH]2)c(C)c1	-115.7*
COC(=O)c1ccc(N=NNc2ccccc2)cc1	-226.2*
Cc1cc(NCc2ccccc2)n2ncc(-c3ccccc3)c2n1	-71.5*
C=CCSc1ncc(-c2ccccc2)cn1	-159.7*
